The whole screen tested about 5,500 compounds, of which about 2,000 (36%) were called active. Inconclusive results (about 18%) are left out. Cut-off read from the data, not from the text of the source: active = normalized growth mostly below about 0.91 (no sharp cut-off); inconclusive = no clear call, values can overlap the other calls; inactive = mostly above about 0.92. This is one part of the list.
Experiment: chemical genetic growth profiling, strain panel (AID 1159580);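 note: tested at 20 µM; growth read once vehicle control cultures reached saturation at 30 °C; 1 = growth at the plate median or of vehicle wells; lower values mean less growth of the strain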
Conditions: S. cerevisiae deletion strains, growth OD

Measured: normalized growth

N[C@@H](Cc1c[nH]c2ccc(O)cc12)C(=O)O
inactive: locus YAL013W, strain DEP1, stronger effect = lower value 1.02 | locus YAL040C, strain CLN3, stronger effect = lower value 0.959 | locus YCL061C, strain MRC1 (second series), stronger effect = lower value 1.01 | locus YDR150W, strain NUM1, stronger effect = lower value 1.03 | locus YDR363W, strain ESC2, stronger effect = lower value 1.01 | locus YER002W, strain NOP16, stronger effect = lower value 1 | locus YJR075W, strain HOC1, stronger effect = lower value 1.01 | locus YMR263W, strain SAP30, stronger effect = lower value 0.997 | locus YNL175C, strain NOP13, stronger effect = lower value 1.03 | locus YNL197C, strain WHI3, stronger effect = lower value 1 | locus YNL224C, strain SQS1, stronger effect = lower value 1.01 | locus YNL322C, strain KRE1, stronger effect = lower value 1.01 | locus YOR083W, strain WHI5 (second series), stronger effect = lower value 1.02 | locus YPL055C, strain LGE1, stronger effect = lower value 1.03 | locus YPL241C, strain CIN2, stronger effect = lower value 1
